Source: PubChem BioAssay (National Center for Advancing Translational Sciences (NCATS))
Vaccinia Venus: inhibitors of vaccinia virus (Venus reporter) | Vaccinia virus Venus reporter expression, fluorescence | Potency, µM (series often up to 36.5 µM), without a hit: top-dose activity change, negative = inhibition, actives largely listed as inhibitors | hit rate 0.46% among 330,000; calls by dose curve; tested in A549 cells; also: potency is read from the fitted curve at half-maximal effect; nearly all actives have a fitted effect of over 30% in size
MARV entry inh: Marburg virus entry inhibition; Marburg virus pseudotyped entry inhibition, cell reporter; Potency, µM (highest dose often 37.8 µM), without a hit: at the top dose activity change, negative = inhibition, hits mostly inhibitors; hit rate 1.8% among 300,000; AID 540276; calls by dose curve; tested in HEK293 cells; also: potency is read from the fitted curve at half-maximal effect
HCMV antiviral: human cytomegalovirus inhibition; HFF cells, HCMV-luciferase reporter, 72 h; active compounds read low; activity change, negative = inhibition, % at 57.5 µM; hit rate 4.5% among 410,000; in the data active = activity change below about -60%; inconclusive = no clear call, values can overlap the other calls; inactive = above about -39%
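Luciferase read-out from HCMV-luciferase-infected HFFs (MOI 1 PFU/cell) 72 h post infection at 37C; compounds added after 16 h cell attachment; activity normalized between buffer-only basal and Salinomycin (10uM) inhibitor controls.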
VACV mCherry inh: inhibitors of vaccinia virus infection (mCherry reporter signal); Vaccinia virus mCherry reporter infection, fluorescence; Potency, µM (series often up to 36.5 µM), without a hit: at the top dose activity change, negative = inhibition, actives largely listed as inhibitors; hit rate 0.63% among 310,000; AID 720579; calls by dose curve; tested in A549 cells; also: potency is read from the fitted curve at half-maximal effect; nearly all actives have a fitted effect of over 35% in size
FMDV antiviral: blocks foot and mouth disease virus; FMDV antiviral cell-based qHTS; Potency, µM (highest dose often 57.9 µM), without a hit: at the highest dose activity change, negative = inhibition, usual class: inhibitors; hit rate 1.2% among 410,000; AID 1159524; calls by dose curve; tested in HEK293T cells; also: read-out not given here; potency is read from the fitted curve at half-maximal effect; nearly all actives have a fitted effect of over 45% in size
LASV entry inh: blocks Lassa virus binding to or entry into cells; Lassa virus pseudotype entry inhibition, cell reporter; Potency, µM (series often up to 37.9 µM), without a hit: at the highest dose activity change, negative = inhibition, most hits filed as inhibitors; hit rate 1.2% among 300,000; calls by dose curve; tested in HEK293 cells; also: potency is read from the fitted curve at half-maximal effect; nearly all actives have a fitted effect of over 50% in size
* marks the source's active call; other numbers are inactive results; i = inactive; ? = inconclusive; . = no result given; + = active, no number; [ ] = dose if it differs, or a comment. A selection: hits, their analogues and other compounds. The true share with any hit is near 6.5%. % is scaled to controls: 0 for no effect and ±100 for the full control effect.

SMILES	Vaccinia Venus	MARV entry inh	HCMV antiviral	VACV mCherry inh	FMDV antiviral	LASV entry inh
CC(C)(C)c1ccc(C(=O)NCc2nnc(SCC(=O)N3CCCC3)o2)cc1	-13%	.	8	-6%	-21%	.
CN(Cc1ccccc1)C(=O)c1oc(=O)c2ccccc2c1-c1ccccc1	-16%	0%	5	i	-3%	2%
NS(=O)(=O)c1cccc(NC(=O)c2cc(=O)c3ccccc3o2)c1	-8%	-7%[46.1 µM]	7	-10%	24%	4%[46.1 µM]
Cc1cc(NC(=O)Cc2ccccc2)cc(-c2nc3ccccc3o2)c1O	15%	1%[46.1 µM]	5	0%	-22%	21%[46.1 µM]
Cc1nn(Cc2ccc(Cl)c(Cl)c2)c(C)c1NC(=O)c1noc2c1CCc1ccccc1-2	-16%	?	-39	?	?	-25%[46.1 µM]
Cc1nc2ccccn2c1C(=O)CSc1ccccc1Cl	?	?	-66*	.	25µM*	-15%
O=C(/C=C/c1ccccc1)N1CCOCC1	.	.	39	.	15%	.
COc1cccc(CNC(=O)c2ccc(-c3nc(CS(=O)(=O)c4ccccc4)c(C)o3)cc2)c1	-9%	.	-6	-6%	?	?
COc1ccc(Cl)cc1-c1cc(C(=O)Nc2ccc(C)c(NS(C)(=O)=O)c2)[nH]n1	-29%	.	?	-28%	32µM*	.
O=C(CSCn1nnc2c(=O)[nH]c(Cc3ccc(F)cc3)nc21)Nc1cccc(C(F)(F)F)c1	1%	4%[46.1 µM]	13	-5%	-6%	7%[46.1 µM]
CC(C)NC(=NCc1ccc(Cl)cc1Cl)Nc1ccccc1	.	.	-101*	.	-30%	.
Clc1ccc(-c2nnc(NCCN3CCCC3)c3ccccc23)cc1	.	.	-23	.	0.89µM*	.
O=C(NC1CCCC1)c1ccc2c(c1)N(Cc1ccc(C(F)(F)F)cc1)C(=O)c1ccccc1S2	-22%	-24%[46.1 µM]	-10	-16%	?	-14%[46.1 µM]
COc1ccc(CC(=O)NCc2ccc3c(c2)CCN3C(=O)c2ccccc2)cc1OC	-14%	.	18	-26%	-7%	-11%[46.1 µM]
O=[N+]([O-])c1ccc(Sc2cccc3cccnc23)c2cccnc12	.	?	-101*	.	?	?
O=C(c1cccs1)N1CCCc2cc(NS(=O)(=O)c3ccc(Br)cc3)ccc21	-25%	.	?	-12%	-25%	4%[46.1 µM]
Cc1ccccc1C(=O)NC(CC(C)C)C(=O)Nc1ccc(F)c([N+](=O)[O-])c1 (stereo not drawn)	-14%	?	-104*	-16%	-16%	?
CCC(=O)NC(C)c1cc(Cl)c2cccnc2c1O (stereo not drawn)	.	.	-97*	.	0%	.
COc1ccc(CNC(=O)C(=O)NCC(c2cccnc2)N2CCN(c3ccccc3F)CC2)cc1 (stereo not drawn)	?	.	-70*	?	-7%	9%[46.1 µM]
O=C(Nc1nnc(-c2ccccc2)s1)C1CCCN(C(=O)c2ccoc2)C1 (stereo not drawn)	-14%	.	.	-8%	.	.
COc1cccc(CNC(=O)c2cc3c(s2)-c2c(C)cccc2OC3)c1	-22%	?	-13	i	-5%	.
COCCN1C(=O)CS/C1=C(/C#N)C(=O)NCc1ccco1	59%	-14%[46.1 µM]	-84*	15%	4%	-7%[46.1 µM]
COc1cc2oc(-c3ccc(O)cc3)cc(=O)c2c(O)c1OC	-20%	.	-110*	-5%	34%	.
Cc1cccc(NC(=S)N(CCCN2CCOCC2)Cc2cn(C)c3ccccc23)c1	-13%	?	-89*	-9%	-8%	?
Cc1ccc(N2CCN(S(=O)(=O)N3CCCCC3)CC2)cc1C	2%	12%[46.1 µM]	-69*	-6%	-11%	-4%
SMILES	Vaccinia Venus	MARV entry inh	HCMV antiviral	VACV mCherry inh	FMDV antiviral	LASV entry inh
Clc1ccc(-c2ccc(C=Nc3ccc(N4CCOCC4)cc3)o2)cc1	-4%	-17%	-62*	-11%	-7%	-5%
C=C(C)CCCN1C=C(C(=O)OCC)C(c2ccccc2)NC1=O (stereo not drawn)	.	-14%[14.2 µM]	.	.	.	?
CCOc1cc(/C=C2\COc3ccccc3C2=O)ccc1OCC(=O)N(C)C	-27%	?	47	-4%	28µM*	?
Cc1ccc(S(=O)(=O)NCCC2=CCCCC2)cc1C(N)=O	.	.	-75*	.	11%	.
COc1ccc(/C=C/C(=O)Nc2cccc(S(=O)(=O)N3CCOCC3)c2)cc1OC	-23%	?	4	-6%	?	?
COc1cc(NC(=O)COn2nnc3ccc(S(C)(=O)=O)cc32)cc(OC)c1	-18%	14%[46.1 µM]	-68*	-15%	-13%	?
Fc1cccc(Cl)c1-c1nnc2ccc3ccccc3n12	.	.	-84*	.	-8%	.
CCC(=O)Nc1cccc(C(=O)/C=C/c2cccs2)c1	-27%	.	-62*	-15%	11%	.
COc1cc2c(cc1OC)C(COc1ccc(F)cc1)N(C(=O)Cc1ccc(F)cc1)CC2 (stereo not drawn)	10%	.	8	1%	?	?
CCC(=O)Nc1ccc(C(=O)Cn2ncc(Cl)c(Cl)c2=O)cc1	.	.	-103*	.	-16%	.
O=c1[nH]c2cc3c(cc2cc1C(c1nnnn1C1CCCC1)N1CCSCC1)OCCO3 (stereo not drawn)	0%	?	-79*	-12%	6%	1%
CCC(C)CCN1C(N(C)C)=NC[C@@H]1Cc1ccccc1 (stereo partly drawn)	-23%	.	-67*	-8%	-20%	.
Cc1ccc(-n2c(SCC(=O)N/N=C/c3c(C)nn(-c4ccccc4)c3C)nc3ccccc3c2=O)cc1	-14%	?	-63*	?	0%	-22%
Cc1ccc(-n2c(C)cc(C(=O)CSc3nncs3)c2C)cc1	?	?	-71*	?	.	?
COC(=O)c1ccc(CN2C(=O)[C@@]3(CC(C)=CC[C@@H](COc4ccccc4)O3)c3ccccc32)cc1	.	9%[14.2 µM]	.	.	.	.
COC(=O)c1ccc(CN2CCC3(CCC(CNC(=O)c4ccccc4)O3)CC2)cc1 (stereo not drawn)	2%	.	.	-12%	-11%	.
Clc1ccc(-n2cnnn2)cc1	.	2%	6	.	18%	17%
O=C(CSc1nnc2scc(-c3ccccc3)n12)Nc1ccc(Cl)cc1	0%	6%[46.1 µM]	-12	-10%	-23%	8%[46.1 µM]
